Bioassay records (PubChem BioAssay)
Most compounds without a hit are left out; they make up all but 15% or so of the library.
HCV inh: qHTS Assay for Inhibitors of Hepatitis C Virus (HCV); Huh7.5.1 HCVcc-Cre infection, luciferase reporter, 44 h; Potency, µM (highest dose often 41.8 µM), for inactives: at the highest dose activity change, negative = inhibition, hits mostly inhibitors; 340,000 compounds, 3.4% hits; note: potency is the fitted concentration of half-maximal effect; % is set by controls: 0 for no effect and ±100 for the full control effect
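Compounds are dispensed onto cells plated 4 h earlier at 1,000 per well, with HCVcc-Cre virus (about 0.5 moi) added next. Following 44 h of culture, luminescent signal is measured for 15 sec after 15 min with substrate at room temperature.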
SARS PLpro yeast: qHTS of Yeast-based Assay for SARS-CoV PLP; 330,000 compounds, 0.19% hits; S. cerevisiae expressing SARS-CoV PLpro, growth rescue; Potency, µM (doses to about 32.9 µM), for inactives: top-dose activity, positive = growth rescue, most hits filed as activators; calls by dose curve; note: potency is the fitted concentration of half-maximal effect; 0% is about no effect; nearly all actives have a fitted effect of over 55% in size
HCMV antiviral: qHTS Assay for inhibitors of the human cytomegalovirus (HCMV); activity change, negative = inhibition, % at 57.5 µM; HFF cells, HCMV-luciferase reporter, 72 h; stronger effect = lower value; AID 1259415, 2018; 410,000 compounds, 4.5% hits; in the data active = activity change below about -60%; inconclusive = no clear call, values can overlap the other calls; inactive = above about -39%; note: % is set by controls: 0 for no effect and ±100 for the full control effect
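Inhibition of viral replication was scored as loss of reporter luminescence in HFFs infected with HCMV-luciferase (MOI 1 PFU/cell) for 72 h; compounds tested at 2 doses, normalized to buffer and Salinomycin controls.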
Sm TGR block: qHTS Assay for the Inhibitors of Schistosoma Mansoni Peroxiredoxins. purified TGR, DTNB reduction, TNB absorbance 405 nm. Potency, µM (doses to about 114 µM), for inactives: top-dose activity change, negative = inhibition, most hits filed as inhibitors. 360,000 compounds, 3% hits; note: potency is the fitted concentration of half-maximal effect; % is set by controls: 0 for no effect and ±100 for the full control effect; nearly all actives have a fitted effect of over 60% in size
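Kinetic colorimetric format: TGR-catalysed, NADPH-driven DTNB reduction monitored via TNB absorbance. Enzyme dispensed at 20 nM; compound exposure 15 min at room temperature before reaction start.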
Pf growth 48h: Primary qHTS for delayed death inhibitors of the malarial parasite plastid, 48 hour incubation; AID 504832, 2011; 310,000 compounds, 5.9% hits; Potency, µM (series often up to 28.7 µM), without a hit: top-dose activity change, negative = inhibition, most hits filed as inhibitors; P. falciparum luciferase growth in erythrocytes, 48 h; note: potency is the fitted concentration of half-maximal effect; % is set by controls: 0 for no effect and ±100 for the full control effect
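Erythrocytes infected with P. falciparum carrying an integrated firefly luciferase reporter (2% hematocrit, 0.1% parasitemia final) were exposed to compounds in RPMI 1640 with 0.5% Albumax at 37 C, 5% CO2. Growth inhibition was scored as reduced luminescence.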
Pf growth 96h: Primary qHTS for delayed death inhibitors of the malarial parasite plastid, 96 hour incubation | P. falciparum luciferase reporter growth, 96 h | Potency, µM (highest dose often 28.7 µM), inactives show at the top dose activity change, negative = inhibition, hits mostly inhibitors | 320,000 compounds, 6.9% hits | AID 504834, 2011; note: potency is the fitted concentration of half-maximal effect; % is set by controls: 0 for no effect and ±100 for the full control effect
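96 h incubation, 37 C, 5% CO2, of luciferase-reporter P. falciparum-infected RBCs (2% hematocrit, 0.05% parasitemia final) with test compounds; endpoint luminescence.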
An asterisk follows results filed as active; ? = inconclusive; . = not tested or not shown. Unless noted, calls come from the whole dose curve; as a rule, active = well fitted curve in the direction sought with a large enough effect; inconclusive = small, poorly fitted or top-dose-only effect, or another doubt; inactive = no such curve, though single readings can be large; an effect the other way counts as inactive or inconclusive.

SMILES	HCV inh	SARS PLpro yeast	HCMV antiviral	Sm TGR block	Pf growth 48h	Pf growth 96h
CC1(C)CC2CC(C)(CN2C(=O)c2cc(-c3ccc(O)cc3)on2)C1 (stereo not given)	-7%	-10%	-61*	-6%	-6%	13%
COc1ccc(C(CNC(=O)C(C)Oc2ccc(Br)cc2)N2CCCCC2)cc1 (stereo not given)	?	0%	-20	1%	13µM*	?
Cc1ccc([C@H]2C[C@@H](O)[C@H](n3cc(C4CC4)nn3)CN2C(=O)c2cccs2)cc1	.	.	29	.	.	.
CCc1cccc(-n2c(=O)c3cccnc3n2CC(=O)Nc2ccc(F)c(C)c2)c1	.	.	21	5%	.	.
CCn1ccc2cc(OC)ccc2c1=S	-16%	8%	189	-22%	?	83%
CC1(C)C2CCC1(C)C(OC(=O)c1ccccc1C(=O)O)C2 (stereo not given)	16%	0%	-9	-8%	?	-2%
NC(=O)C1CCN(c2ccnc3cc(Cl)ccc23)CC1	10%	0%	19	-6%	?	12µM*
O=C(CSc1cccc(C(F)(F)F)c1)NCc1ccccc1	3%	0%	-73*	1%	17%	9%
COc1ccc(C(=O)/C=C/c2ccc(OC)c(Cn3nnc4ccccc43)c2)cc1	-25%	21%	?	-6%	?	0.1µM*
CCn1c(=S)ccc2ccc(OC)cc21	?	1%	124	-6%	12%	30%
CN(c1cccc(NC(=O)c2ccc(N(C)S(=O)(=O)c3ccccc3)cc2)c1)S(C)(=O)=O	8.9µM*	0%	-72*	12%	?	19%
CCN(CC)C(=O)C1CCCN(c2ccccc2[N+](=O)[O-])C1 (stereo not given)	23%	1%	-28	6%	?	40%
Cc1cccc(NC(=O)C2(C)CC3c4ccccc4C2c2ccccc23)c1C (stereo not given)	15%	-35%	?	-8%	10%	?
COc1ccccc1C(=O)Nc1ccc2c(c1)nc1n2CCN(C2CCCCC2)C1	?	-10%	-14	25µM*	?	?
Cc1ccc(S(=O)(=O)N2CCN(CC(=O)NC3CCCc4ccccc43)CC2)cc1C (stereo not given)	32µM*	-4%	26	-13%	?	.
COc1cc(C(=O)Nc2sc3c(c2C(=O)NCc2ccco2)CCCC3)cc(OC)c1OC	?	12%	8	-2%	.	1.7µM*
O=C(CSc1nnc(-c2ccc(F)cc2)c2ccccc12)Nc1ccccc1	-27%	.	-63*	7%	-20%	-22%
COc1ccccc1C(=O)Nc1ccc2oc(-c3cccc4c(Br)cccc34)nc2c1	.	.	21	0%	.	.
N#Cc1ccc(C(=O)N2CCCCC2c2cc(C(=O)Nc3ccccc3Cl)no2)cc1 (stereo not given)	.	.	-9	.	.	.
CCOc1ccc(CNC(=O)CCCc2cn(C)c3ccccc23)cc1	-13%	-2%	-7	-2%	3.7µM*	4%
Cc1cc(C)c(NC(=O)C(C)n2nc(-c3ccc(C)c(C)c3)ccc2=O)c(C)c1 (stereo not given)	.	.	12	1%	.	.
Cc1ccc(NC(=O)Cn2c(CCC(=O)O)ccc2-c2cccs2)cc1Cl	25%	-4%	-34	25µM*	27%	51%
Cc1ccc2[nH]c(=O)c(C(c3nnnn3CC3CCCO3)N3CCOCC3)cc2c1 (stereo not given)	8%	4%	23	-3%	-1%	47%
COc1ccc(S(=O)(=O)N(CC(=O)Nc2cc(Cl)ccc2C)Cc2ccccc2)cc1OC	.	.	-6	2%	.	.
